Screening data as filed in PubChem BioAssay.
TDP1 cell noCPT – qHTS for Inhibitors of human tyrosyl-DNA phosphodiesterase 1 (TDP1): qHTS in cells in absence of CPT | DT40 Tdp1-/- hTDP1 cells, no CPT, ATP luminescence, 48 h | Potency, µM (top dose mostly 46.2 µM), actives largely listed as inhibitors | 15% of 420,000 active | AID 686978, 2013; also: nearly all actives have a fitted effect of over 55% in size
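Chicken DT40 Tdp1-/- cells stably complemented with human TDP1 were seeded at 400 cells/well with DMSO in place of 20 nM camptothecin. After compound pinning, cells grew at least 48 hr at 37 °C; viability read by CellTiter-Glo luminescence.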
IL1B secr inh – qHTS for Inhibitors of Inflammasome Signaling: IL-1-beta AlphaLISA Primary Screen | THP-1 LPS/ATP IL-1B secretion, AlphaLISA, 16 h; active compounds read low | activity change, % at 57.5 µM | 4.7% of 360,000 active | AID 743279, 2014; in the data active = activity change below about -50%; inconclusive = mostly about -30% to -49%
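THP-1 cells pretreated 1 hr with compounds (up to 57.5 uM final), then stimulated with LPS (250 ng/mL final) plus ATP (1.25 mM final); secreted IL-1B measured by AlphaLISA after 16 hr, decreased signal indicating inhibition.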
TGFb SMAD3 inh – qHTS for Inhibitors of TGF-b; 1.2% of 410,000 active; HepG2 CAGA-GFP TGF-b/SMAD3 reporter, GFP fluorescence, 18 h; TGF-beta stimulated, 500 pg/mL final; Potency, µM (doses to about 46.1 µM), hits mostly inhibitors; also: nearly all actives have a fitted effect of over 65% in size
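Per well, imaged GFP fluorescence of HEPG2 CAGA-GFP cells gives the signal; cells get compound, then TGF-beta (500 pg/mL final), 18 h at 37 degrees C; %Activity versus -TGF-beta and +DMSO controls.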
ASM inhibitor – Inhibitors of Secretory Acid Sphingomyelinase (S-ASM): qHTS; Potency, µM (top dose mostly 57.5 µM), most hits filed as inhibitors; AID 504937, 2011; 0.006% of 340,000 active; Sphingomyelin phosphodiesterase (Homo sapiens), P17405; placental ASM, HMU-PC fluorogenic substrate, 60 min
Target sequence (P17405 47-631 limits assumed): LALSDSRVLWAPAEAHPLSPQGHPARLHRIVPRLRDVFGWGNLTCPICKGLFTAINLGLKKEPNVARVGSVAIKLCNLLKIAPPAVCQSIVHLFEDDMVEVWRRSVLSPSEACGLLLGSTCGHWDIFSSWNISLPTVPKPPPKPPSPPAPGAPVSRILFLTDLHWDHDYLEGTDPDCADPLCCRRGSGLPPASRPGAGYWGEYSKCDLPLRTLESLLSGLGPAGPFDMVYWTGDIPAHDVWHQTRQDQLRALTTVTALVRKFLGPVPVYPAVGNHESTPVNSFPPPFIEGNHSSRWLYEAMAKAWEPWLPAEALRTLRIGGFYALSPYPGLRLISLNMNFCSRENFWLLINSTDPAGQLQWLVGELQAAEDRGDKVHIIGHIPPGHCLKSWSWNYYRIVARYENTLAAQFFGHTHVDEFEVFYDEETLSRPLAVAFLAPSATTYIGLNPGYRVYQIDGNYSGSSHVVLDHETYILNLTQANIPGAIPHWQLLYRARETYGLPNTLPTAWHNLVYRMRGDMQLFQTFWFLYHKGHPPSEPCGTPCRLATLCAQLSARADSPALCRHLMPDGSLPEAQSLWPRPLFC
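Fluorescence read-out (Ex 386 nm, Em 447 nm) after stopping the reaction at pH 10. Enzyme: ASM from human placenta; substrate HMU-PC0, 9 uM final; 60 min, 37 °C. Compound preincubation 10 min, ambient temperature.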
HepG2 tox-1 – qHTS for Inhibitors of TGF-b: Cytotox Counterscreen. AID 588856, 2011. Potency, µM (titrated, usually from 46.1 µM), actives largely listed as cytotoxic. HepG2 CAGA-GFP viability, ATP luminescence, 18 h. 0.76% of 410,000 active
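CellTiter-Glo luminescence gave cytotoxicity after 18 hours at 37 degrees C. The cells were HepG2 CAGA-GFP in 1% FBS DMEM, stimulated with 500 pg/mL TGF-beta after compound addition. %Activity was normalised to no-cell wells (complete cell-killing) and DMSO (no toxicity), and curves were fitted and classified.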
DT40 TDP1 CPT – qHTS for Inhibitors of human tyrosyl-DNA phosphodiesterase 1 (TDP1): qHTS in cells in presence of CPT. chicken DT40 Tdp1-/-;hTDP1 cells + 20 nM CPT, ATP luminescence, 48 h. Potency, µM (highest dose often 46.2 µM), actives largely listed as inhibitors. 12% of 420,000 active; also: nearly all actives have a fitted effect of over 55% in size
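Chicken DT40 Tdp1-/- cells stably complemented with human TDP1 were seeded at 400 cells/well in medium containing 20 nM camptothecin, exposed to pin-transferred compounds, and grown at 37 °C for at least 48 hr. Viability was read as ATP luminescence.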
TGFb CAGA inh – qHTS for Inhibitors of TGF-b: Confirmation of Cherry Picks; 63% of 1,600 active; Potency, µM (highest dose often 46.1 µM), usual class: inhibitors; shares compounds with TGFb SMAD3 inh; HepG2 CAGA-GFP TGF-b reporter, GFP fluorescence, 18 h; cells stimulated with TGF-beta, 500 pg/mL; AID 720534, 2013; also: nearly all actives have a fitted effect of over 65% in size
HepG2 tox-2 – qHTS for Inhibitors of TGF-b: Cytotox Counterscreen for Cherry Picks; AID 720535, 2013; shares compounds with TGFb SMAD3 inh; 27% of 1,600 active; Potency, µM (titrated, usually from 46.1 µM), actives largely listed as inhibitors; HepG2 CAGA-GFP viability, ATP luminescence, 18 h; cells stimulated with TGF-beta, 500 pg/mL; also: nearly all actives have a fitted effect of over 70% in size
CCL64 TGFb inh – qHTS for Inhibitors of TGF-b: CCL64 Cells Orthogonal Assay for Cherry Picks | shares compounds with TGFb SMAD3 inh | CCL64 CAGA-GFP reporter, TGF-b stimulated, GFP fluorescence, 18 h | Potency, µM (doses to about 46.1 µM), hits mostly inhibitors | 41% of 1,600 active; also: nearly all actives have a fitted effect of over 65% in size
COP TGFb inh – qHTS for Inhibitors of TGF-b: Hit Validation in HepG2 Cells using COP promoter | shares compounds with TGFb SMAD3 inh | HepG2 COP-GFP TGF-b reporter, GFP fluorescence, 18 h; cells stimulated by added recombinant TGF-beta | Potency, µM (series often up to 46.1 µM), usual class: inhibitors | 3% of 1,600 active | AID 720537, 2013; also: nearly all actives have a fitted effect of over 70% in size
Each line names hits and unclear results; the compound was inactive in the other large screens (follow-up assays come after a bar, where shown). The list is not random: actives were taken first. Their share in the collection is about 19%. Unless noted, calls follow the shape of the dose curve; as a rule, active = well fitted curve in the direction sought with a large enough effect; inconclusive = small, poorly fitted or top-dose-only effect, or another doubt; inactive = no such curve, though single readings can be large; an effect the other way counts as inactive or inconclusive.

CCCn1c(NC(=S)Nc2ccccc2)nc2ccccc21	TDP1 cell noCPT inconclusive, TGFb SMAD3 inh inconclusive, DT40 TDP1 CPT inconclusive
CC(=O)Nc1ccc(S(=O)(=O)Nc2c(C)nn(-c3ccccc3)c2C)cc1	TDP1 cell noCPT inconclusive, DT40 TDP1 CPT inconclusive
CC1(C)C/C(=N\O)C(C(O)c2cccc([N+](=O)[O-])c2)C(C)(C)N1 (stereo not drawn)	none (no result: IL1B secr inh)
CCN(CC)CCCNC(=S)N(Cc1cccnc1)Cc1cc2cccc(C)c2[nH]c1=O	IL1B secr inh inconclusive
Cc1cccc(COCC(CC(C)C)N2CCN(C(=O)c3ccc(C(C)(C)C)cc3)CCC2=O)c1 (stereo not drawn)	TDP1 cell noCPT 18.4µM, IL1B secr inh -73.4, TGFb SMAD3 inh 8.91µM, DT40 TDP1 CPT inconclusive | TGFb CAGA inh inconclusive | HepG2 tox-2 inconclusive | CCL64 TGFb inh inconclusive | COP TGFb inh inconclusive
COc1ccc(S(=O)(=O)N2CCN(C(=O)COc3ccc4c(C)cc(=O)oc4c3)CC2)cc1	TDP1 cell noCPT inconclusive, DT40 TDP1 CPT inconclusive
CCCCCCCN(CCCCCCC)c1ccc(/C=C/c2ccnc3ccccc23)cc1	none (no result: IL1B secr inh, ASM inhibitor)
CCn1c(=O)c(C(=O)Nc2nc3ccccc3[nH]2)c(O)c2ccccc21	TDP1 cell noCPT 2.59µM, TGFb SMAD3 inh 2µM, DT40 TDP1 CPT 2.91µM | TGFb CAGA inh inactive | HepG2 tox-2 inconclusive | CCL64 TGFb inh inconclusive | COP TGFb inh inactive
Cc1cccc(NC(=O)C2CCN(c3ncnc4c3nc3n4CCCCC3)CC2)n1	DT40 TDP1 CPT inconclusive
OC[C@@H]1CN(Cc2ccc(-c3ccccc3)cc2)C[C@H](n2cnc3c(Nc4ccccc4)ncnc32)O1	TDP1 cell noCPT inconclusive, IL1B secr inh inconclusive, TGFb SMAD3 inh 10µM, DT40 TDP1 CPT 4.1µM (no result: ASM inhibitor) | TGFb CAGA inh 8.2µM | HepG2 tox-2 inconclusive | CCL64 TGFb inh inconclusive | COP TGFb inh inactive
CC(C)c1ccc(NC(=O)C(c2ccccc2)N(C)C(=O)CCc2c[nH]c3ccccc23)cc1 (stereo not drawn)	TDP1 cell noCPT inconclusive, TGFb SMAD3 inh inconclusive, DT40 TDP1 CPT inconclusive (no result: IL1B secr inh)
CN(C)c1ncnc2c1nnn2C1OC(CO)C(O)C1O (stereo not drawn)	TDP1 cell noCPT 0.33µM, TGFb SMAD3 inh 0.56µM, DT40 TDP1 CPT 0.58µM (no result: ASM inhibitor) | TGFb CAGA inh 2.1µM | HepG2 tox-2 inconclusive | CCL64 TGFb inh inconclusive | COP TGFb inh inactive
Cc1ccnc(NC(=S)N2CCN(c3cccc(C(F)(F)F)c3)CC2)c1	TDP1 cell noCPT inconclusive, IL1B secr inh -88, TGFb SMAD3 inh 13µM, DT40 TDP1 CPT inconclusive | TGFb CAGA inh 7.3µM | HepG2 tox-2 13µM | CCL64 TGFb inh inactive | COP TGFb inh inactive
Cc1nnc(N2CCC(C(=O)NC3CCC(C)CC3)CC2)c2nn(-c3ccc(Cl)cc3)c(C)c12 (stereo not drawn)	TGFb SMAD3 inh inconclusive
O=C(N=Nc1c(O)[nH]c2ccc(Br)cc12)c1ccccc1-n1cccc1	TDP1 cell noCPT 2.59µM, TGFb SMAD3 inh inconclusive, ASM inhibitor inconclusive, DT40 TDP1 CPT 4.61µM | TGFb CAGA inh 7.31µM | HepG2 tox-2 inconclusive | CCL64 TGFb inh 18.4µM | COP TGFb inh inactive
O=C(CN1C(=O)S/C(=C\c2ccccc2F)C1=O)NC1CCS(=O)(=O)C1 (stereo not drawn)	none
CC(=O)OC1CCC2(C)C(CCC3C4CC=C(C(C)=O)C4(C)OC(=O)CC32)C1 (stereo not drawn)	TDP1 cell noCPT 2.1µM, IL1B secr inh -107, TGFb SMAD3 inh 4µM, HepG2 tox-1 13µM, DT40 TDP1 CPT 2.3µM (no result: ASM inhibitor) | TGFb CAGA inh 18µM | HepG2 tox-2 12µM | CCL64 TGFb inh 2.9µM | COP TGFb inh inconclusive
CCCCCCCCOC(=O)c1cc([N+](=O)[O-])c(Sc2ncnc3nc[nH]c23)c([N+](=O)[O-])c1	TDP1 cell noCPT 3.26µM, IL1B secr inh -70.7, TGFb SMAD3 inh 7.08µM, ASM inhibitor inconclusive, HepG2 tox-1 12.6µM, DT40 TDP1 CPT 2.59µM | TGFb CAGA inh 20.6µM | HepG2 tox-2 8.2µM | CCL64 TGFb inh 5.8µM | COP TGFb inh inconclusive
CCN(C(N)=S)c1ccccc1	none
COc1ccc(Cl)cc1NC(=O)CSc1nc(NS(=O)(=O)c2ccc(C)cc2)cc(=O)[nH]1	TDP1 cell noCPT inconclusive, DT40 TDP1 CPT inconclusive
Cc1cc(C)c2c(N)c3ccccc3nc2n1	TDP1 cell noCPT 23.1µM, IL1B secr inh -89.3, TGFb SMAD3 inh 11.2µM, DT40 TDP1 CPT inconclusive | TGFb CAGA inh 20.6µM | HepG2 tox-2 18.4µM | CCL64 TGFb inh 13µM | COP TGFb inh inactive
CCOC(=O)c1ccc(COC(=O)CNS(=O)(=O)c2ccccc2)cc1	none
COc1ccc(-c2cc(N)n(S(=O)(=O)c3c(F)c(F)c(F)c(F)c3F)n2)cc1OC	TDP1 cell noCPT 0.82µM, IL1B secr inh -86.8, TGFb SMAD3 inh 3.98µM, HepG2 tox-1 8.91µM, DT40 TDP1 CPT 0.184µM | TGFb CAGA inh 2.59µM | HepG2 tox-2 8.2µM | CCL64 TGFb inh 2.91µM | COP TGFb inh inconclusive
OCC1OC(n2ccc3c2ncn2ncnc32)C(O)C1O (stereo not drawn)	TDP1 cell noCPT 0.46µM, TGFb SMAD3 inh 5µM, DT40 TDP1 CPT 0.37µM (no result: ASM inhibitor) | TGFb CAGA inh 1.8µM | HepG2 tox-2 0.52µM | CCL64 TGFb inh inactive | COP TGFb inh inactive
Cc1ccn2c(C(=O)N/N=C\c3cccs3)c(C)nc2c1	none
COc1ccc(C(CNC(=O)Cc2cc(OC)c(OC)c(OC)c2)N2CCCC2)cc1 (stereo not drawn)	none
